Test [1] deals with human Protein Phosphatase, Mg2+/Mn2+ Dependent 1A (PPM1A), PPM1A (gene 5494) (UniProt P35813). As to the kind of experiment: NVS_ENZ_hPPM1A: NovaScreen (NVS) Enzymatic Assay for human Protein Phosphatase, Mg2+/Mn2+ Dependent 1A (PPM1A) (AID 2283198). The essentials:
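Primary screen in duplicate at 25 uM, with actives then titrated to a maximum of 50 uM. Recombinant PPM1A dephosphorylation of fluorescent substrate measured at 1 h, with substrate and product separated by mobility shift; inhibition fitted against DMSO.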

Test [2] deals with human Protein Tyrosine Phosphatase Non-receptor Type 6 (PTPN6), PTPN6 (gene 5777) (UniProt P29350). As to the kind of experiment: NVS_ENZ_hPTPN6: NovaScreen (NVS) Enzymatic Assay for human Protein Tyrosine Phosphatase Non-receptor Type 6 (PTPN6) (AID 2283210). The gist of the method: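 Recombinant human PTPN6 from SF9 cells, enzyme activity followed by fluorescence after mobility-shift separation of substrate and product at 1.33 h. Chemicals first tested at a single 25 uM in duplicate, then confirmed across concentration series; loss of signal relative to DMSO.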

Test [3] concerns the target human Protein Tyrosine Phosphatase Non-receptor Type 1 (PTPN1), PTPN1 (gene 5770) (UniProt P18031). As to the kind of experiment: NVS_ENZ_hPTPN1: NovaScreen (NVS) Enzymatic Assay for human Protein Tyrosine Phosphatase Non-receptor Type 1 (PTPN1) (AID 2283201). The gist of the method:
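Chemicals were first tested in duplicate at 25 uM, and those passing threshold went on to singleton concentration series topping at 50 uM. Recombinant enzyme, specific substrate, product separated by mobility shift, fluorescence read at 1.33 h; activity loss relative to DMSO.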

Test [4] concerns the target Tyrosine-protein phosphatase non-receptor type 11 (Homo sapiens) (UniProt Q06124). As to the kind of experiment: NVS_ENZ_hPTPN11: NovaScreen (NVS) Enzymatic Assay for human Protein Tyrosine Phosphatase Non-receptor Type 11 (PTPN11) (AID 2283202). The gist of the method: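 Compounds first tested in duplicate at 25 uM; those reaching ~30% inhibition rerun in singleton concentration-response, top 50 uM. Phosphatase activity measured after 0.5 h by fluorescence with mobility-shift separation, relative to DMSO.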

The target of test [5] is Tyrosine-protein phosphatase non-receptor type 14 (Homo sapiens) (UniProt Q15678). As to the kind of experiment: NVS_ENZ_hPTPN14: NovaScreen (NVS) Enzymatic Assay for human Protein Tyrosine Phosphatase Non-receptor Type 14 (PTPN14) (AID 2283206). The essentials: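 Fluorescent substrate turnover by recombinant human PTPN14 was measured 0.5 h after compound addition, with substrate and product separated by mobility shift. Single-point screening at 25 uM, then concentration-response up to 50 uM for chemicals meeting threshold (e.g., 30% inhibition).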

Test [6] concerns the target human Protein Tyrosine Phosphatase Non-receptor Type 4 (PTPN4), PTPN4 (gene 5775) (UniProt P29074). In words: NVS_ENZ_hPTPN4: NovaScreen (NVS) Enzymatic Assay for human Protein Tyrosine Phosphatase Non-receptor Type 4 (PTPN4) (AID 2283208). The gist of the method:
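Screened in duplicate at 25 uM, with hits then titrated to a top concentration of 50 uM. Recombinant Sf9-derived PTPN4 turnover was read by fluorescence with electrophoretic separation, 1.33 h after compound addition. DMSO served as baseline.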

Test [7] deals with Tyrosine-protein phosphatase non-receptor type 12 (Homo sapiens) (UniProt Q05209). As to the kind of experiment: NVS_ENZ_hPTPN12: NovaScreen (NVS) Enzymatic Assay for human Protein Tyrosine Phosphatase Non-receptor Type 12 (PTPN12) (AID 2283204). The essentials:
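Single-concentration duplicates (25 uM) preceded singleton concentration-response up to 50 uM for chemicals passing threshold. Cell-free recombinant PTPN12 activity was read 1.33 h after dosing via fluorescence after mobility-shift separation; loss of signal versus DMSO.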

Test [8] deals with human Rho Associated Coiled-coil Containing Protein Kinase 1 (ROCK1), ROCK1 (gene 6093) (UniProt Q13464). As to the kind of experiment: NVS_ENZ_hROCK1: NovaScreen (NVS) Enzymatic Assay for human Rho Associated Coiled-coil Containing Protein Kinase 1 (ROCK1) (AID 2283214). The essentials:
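Compounds first run in duplicate at 25 uM against recombinant human ROCK1, then followed in concentration series. Kinase activity was read 1 h post-dosing by fluorescence with mobility-shift separation, as signal loss relative to DMSO.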

The target of test [9] is human Protein Tyrosine Phosphatase Receptor Type M (PTPRM), PTPRM (gene 5797) (UniProt P28827). As to the kind of experiment: NVS_ENZ_hPTPRM: NovaScreen (NVS) Enzymatic Assay for human Protein Tyrosine Phosphatase Receptor Type M (PTPRM) (AID 2283215). The essentials: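 Read-out is fluorescence after electrophoretic separation of substrate and product, taken 1.33 h post-dosing with recombinant enzyme. Compounds screened at 25 uM in duplicate, then concentration series for actives; activity as signal loss relative to DMSO.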

Records with an inconclusive call do not appear. Calls of active or inactive are those of the source. How the source made its calls: active means hit-call score of the fitted dose curve at least 0.9, where 1 is the maximum; inconclusive means response in the unintended direction; inactive means score below 0.9.

Sequence of human Protein Tyrosine Phosphatase Receptor Type M (PTPRM), PTPRM (gene 5797) (P28827 whole entry, looked up): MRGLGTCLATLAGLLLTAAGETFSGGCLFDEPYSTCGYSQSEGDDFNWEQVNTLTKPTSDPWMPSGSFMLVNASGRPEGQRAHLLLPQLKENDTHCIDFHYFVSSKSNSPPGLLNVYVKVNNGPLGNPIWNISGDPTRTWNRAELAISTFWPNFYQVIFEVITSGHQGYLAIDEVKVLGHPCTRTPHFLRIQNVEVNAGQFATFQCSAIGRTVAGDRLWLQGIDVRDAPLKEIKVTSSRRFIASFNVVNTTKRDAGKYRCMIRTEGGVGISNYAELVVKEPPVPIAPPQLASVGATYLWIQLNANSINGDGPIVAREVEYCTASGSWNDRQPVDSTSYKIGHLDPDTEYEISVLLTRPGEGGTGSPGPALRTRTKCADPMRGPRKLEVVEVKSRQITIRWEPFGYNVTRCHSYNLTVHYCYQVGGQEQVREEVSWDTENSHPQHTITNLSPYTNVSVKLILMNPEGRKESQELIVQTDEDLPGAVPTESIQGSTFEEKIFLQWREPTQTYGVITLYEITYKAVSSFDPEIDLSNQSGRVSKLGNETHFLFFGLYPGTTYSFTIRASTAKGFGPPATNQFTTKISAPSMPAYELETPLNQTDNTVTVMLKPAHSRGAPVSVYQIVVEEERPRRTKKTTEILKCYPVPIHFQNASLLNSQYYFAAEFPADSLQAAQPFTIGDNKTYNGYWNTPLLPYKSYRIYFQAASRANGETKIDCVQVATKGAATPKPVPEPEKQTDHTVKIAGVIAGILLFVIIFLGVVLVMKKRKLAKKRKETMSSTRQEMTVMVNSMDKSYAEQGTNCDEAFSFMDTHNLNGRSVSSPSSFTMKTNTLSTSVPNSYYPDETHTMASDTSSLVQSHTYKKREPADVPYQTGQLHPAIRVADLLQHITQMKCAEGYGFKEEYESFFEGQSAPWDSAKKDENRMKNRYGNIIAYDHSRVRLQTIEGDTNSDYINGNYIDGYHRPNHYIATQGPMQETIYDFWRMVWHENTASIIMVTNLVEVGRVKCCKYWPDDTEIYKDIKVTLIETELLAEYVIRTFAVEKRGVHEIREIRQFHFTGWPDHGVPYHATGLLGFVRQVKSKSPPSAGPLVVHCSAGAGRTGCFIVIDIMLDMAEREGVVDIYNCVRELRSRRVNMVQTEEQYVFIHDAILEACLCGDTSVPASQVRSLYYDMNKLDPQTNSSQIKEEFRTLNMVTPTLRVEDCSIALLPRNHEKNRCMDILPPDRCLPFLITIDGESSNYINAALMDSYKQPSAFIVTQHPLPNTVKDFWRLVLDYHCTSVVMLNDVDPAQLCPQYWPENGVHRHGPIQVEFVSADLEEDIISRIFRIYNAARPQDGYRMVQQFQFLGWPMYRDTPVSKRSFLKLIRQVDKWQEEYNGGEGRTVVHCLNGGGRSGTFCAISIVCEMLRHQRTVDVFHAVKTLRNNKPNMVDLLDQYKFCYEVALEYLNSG
Sequence of human Protein Tyrosine Phosphatase Non-receptor Type 6 (PTPN6), PTPN6 (gene 5777) (P29350 whole entry, looked up): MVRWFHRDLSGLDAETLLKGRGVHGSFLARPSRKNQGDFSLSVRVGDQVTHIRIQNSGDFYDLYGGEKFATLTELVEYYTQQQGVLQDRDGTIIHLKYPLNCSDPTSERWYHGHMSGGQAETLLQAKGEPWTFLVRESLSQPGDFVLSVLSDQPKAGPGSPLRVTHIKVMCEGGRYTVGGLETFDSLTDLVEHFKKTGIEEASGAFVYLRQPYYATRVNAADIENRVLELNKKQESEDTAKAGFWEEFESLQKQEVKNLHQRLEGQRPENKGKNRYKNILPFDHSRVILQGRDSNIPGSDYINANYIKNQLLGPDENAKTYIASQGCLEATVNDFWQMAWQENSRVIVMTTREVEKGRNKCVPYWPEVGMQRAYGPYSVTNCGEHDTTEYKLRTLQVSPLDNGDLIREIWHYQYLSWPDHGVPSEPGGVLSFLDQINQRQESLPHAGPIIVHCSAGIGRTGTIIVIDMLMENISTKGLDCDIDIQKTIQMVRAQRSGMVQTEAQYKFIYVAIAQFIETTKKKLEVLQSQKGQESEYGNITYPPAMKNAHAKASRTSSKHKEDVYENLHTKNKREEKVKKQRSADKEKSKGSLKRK
Sequence of Tyrosine-protein phosphatase non-receptor type 12 (Homo sapiens) (Q05209 whole entry, looked up): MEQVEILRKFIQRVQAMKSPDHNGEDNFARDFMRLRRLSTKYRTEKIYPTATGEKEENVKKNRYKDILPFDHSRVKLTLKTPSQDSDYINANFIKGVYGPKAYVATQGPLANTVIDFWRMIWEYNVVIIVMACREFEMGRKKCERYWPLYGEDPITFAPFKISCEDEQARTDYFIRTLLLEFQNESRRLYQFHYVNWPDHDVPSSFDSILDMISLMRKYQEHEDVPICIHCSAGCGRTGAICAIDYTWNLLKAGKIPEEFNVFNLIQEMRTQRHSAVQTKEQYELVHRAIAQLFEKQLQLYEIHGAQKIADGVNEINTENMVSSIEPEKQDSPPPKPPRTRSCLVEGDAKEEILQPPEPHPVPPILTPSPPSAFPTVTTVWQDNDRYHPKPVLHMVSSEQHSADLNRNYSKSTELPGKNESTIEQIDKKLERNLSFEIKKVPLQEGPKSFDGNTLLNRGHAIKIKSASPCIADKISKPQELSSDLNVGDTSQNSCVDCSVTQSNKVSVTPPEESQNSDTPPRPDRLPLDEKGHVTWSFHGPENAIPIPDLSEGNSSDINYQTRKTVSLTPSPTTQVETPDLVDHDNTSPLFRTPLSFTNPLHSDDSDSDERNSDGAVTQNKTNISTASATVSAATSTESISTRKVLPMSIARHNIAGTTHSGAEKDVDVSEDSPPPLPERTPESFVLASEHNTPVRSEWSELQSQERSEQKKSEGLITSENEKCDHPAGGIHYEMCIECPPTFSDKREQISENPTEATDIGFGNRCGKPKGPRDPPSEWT
Sequence of Tyrosine-protein phosphatase non-receptor type 11 (Homo sapiens) (Q06124 whole entry, looked up): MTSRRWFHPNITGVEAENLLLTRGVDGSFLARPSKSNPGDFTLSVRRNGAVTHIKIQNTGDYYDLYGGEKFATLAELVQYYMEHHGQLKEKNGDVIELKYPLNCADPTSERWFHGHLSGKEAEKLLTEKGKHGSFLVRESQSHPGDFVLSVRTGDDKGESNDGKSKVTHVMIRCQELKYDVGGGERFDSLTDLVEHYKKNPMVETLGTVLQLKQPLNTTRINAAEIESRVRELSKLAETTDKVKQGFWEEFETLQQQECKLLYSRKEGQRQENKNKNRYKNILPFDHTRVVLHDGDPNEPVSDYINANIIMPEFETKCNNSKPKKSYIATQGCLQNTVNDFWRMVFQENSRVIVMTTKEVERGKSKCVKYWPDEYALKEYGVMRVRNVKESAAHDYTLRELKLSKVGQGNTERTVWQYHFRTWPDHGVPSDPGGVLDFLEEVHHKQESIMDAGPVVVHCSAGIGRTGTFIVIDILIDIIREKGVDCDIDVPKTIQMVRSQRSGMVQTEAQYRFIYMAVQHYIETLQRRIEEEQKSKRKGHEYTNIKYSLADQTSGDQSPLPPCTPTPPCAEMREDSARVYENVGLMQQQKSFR
Sequence of Tyrosine-protein phosphatase non-receptor type 14 (Homo sapiens) (Q15678 whole entry, looked up): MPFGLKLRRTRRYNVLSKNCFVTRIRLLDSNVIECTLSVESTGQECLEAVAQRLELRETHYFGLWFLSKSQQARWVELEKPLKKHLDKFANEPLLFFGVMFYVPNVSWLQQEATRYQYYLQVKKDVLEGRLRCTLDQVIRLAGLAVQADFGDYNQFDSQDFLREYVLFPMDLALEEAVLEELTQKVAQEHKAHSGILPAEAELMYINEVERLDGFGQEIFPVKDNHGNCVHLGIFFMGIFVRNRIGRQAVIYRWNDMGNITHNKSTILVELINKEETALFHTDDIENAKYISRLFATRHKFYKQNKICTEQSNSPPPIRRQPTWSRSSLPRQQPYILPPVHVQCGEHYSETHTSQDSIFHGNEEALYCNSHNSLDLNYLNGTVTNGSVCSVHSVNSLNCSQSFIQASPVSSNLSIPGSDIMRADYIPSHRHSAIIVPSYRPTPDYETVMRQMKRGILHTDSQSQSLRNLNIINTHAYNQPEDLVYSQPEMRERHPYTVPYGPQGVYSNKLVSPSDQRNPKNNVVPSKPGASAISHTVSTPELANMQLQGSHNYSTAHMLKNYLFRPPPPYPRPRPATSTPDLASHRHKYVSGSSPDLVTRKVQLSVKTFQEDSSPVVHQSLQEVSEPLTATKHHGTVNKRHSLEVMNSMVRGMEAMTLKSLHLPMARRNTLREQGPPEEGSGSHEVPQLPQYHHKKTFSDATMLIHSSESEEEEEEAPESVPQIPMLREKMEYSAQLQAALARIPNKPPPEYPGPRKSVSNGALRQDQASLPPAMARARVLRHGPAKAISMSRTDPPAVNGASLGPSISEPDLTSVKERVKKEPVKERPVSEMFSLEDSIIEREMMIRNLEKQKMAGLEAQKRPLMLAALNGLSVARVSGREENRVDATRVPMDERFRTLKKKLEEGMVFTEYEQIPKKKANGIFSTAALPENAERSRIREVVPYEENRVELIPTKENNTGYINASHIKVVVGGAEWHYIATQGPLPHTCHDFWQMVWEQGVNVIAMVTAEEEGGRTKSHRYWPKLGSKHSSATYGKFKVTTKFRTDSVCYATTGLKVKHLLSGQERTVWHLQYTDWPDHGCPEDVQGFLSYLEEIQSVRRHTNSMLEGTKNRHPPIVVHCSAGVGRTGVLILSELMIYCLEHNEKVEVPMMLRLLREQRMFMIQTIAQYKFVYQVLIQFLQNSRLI
Sequence of human Protein Phosphatase, Mg2+/Mn2+ Dependent 1A (PPM1A), PPM1A (gene 5494) (P35813 whole entry, looked up): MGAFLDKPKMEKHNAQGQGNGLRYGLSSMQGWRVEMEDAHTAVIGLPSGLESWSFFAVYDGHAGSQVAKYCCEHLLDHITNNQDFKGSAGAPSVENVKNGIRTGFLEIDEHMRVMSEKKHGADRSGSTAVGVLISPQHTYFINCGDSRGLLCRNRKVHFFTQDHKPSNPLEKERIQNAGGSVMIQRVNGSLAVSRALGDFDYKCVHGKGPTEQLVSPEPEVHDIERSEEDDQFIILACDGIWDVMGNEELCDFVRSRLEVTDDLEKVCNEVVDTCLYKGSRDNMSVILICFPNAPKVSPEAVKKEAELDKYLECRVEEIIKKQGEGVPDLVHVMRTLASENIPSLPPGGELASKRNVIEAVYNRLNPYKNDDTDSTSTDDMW

`O=C(O)CCN(C1(C(=O)NO)CCCC1)S(=O)(=O)c1ccc(Oc2ccc(F)cc2)cc1`: the call in [1] was inactive. As for `CN(C)c1ccc(Cc2ccc(N(C)C)cc2)cc1`, the compound was called inactive in test [2].

Take `NC(=O)NO`: the outcome in [2] was inactive. Turning to `CCCCCCCCCCCCc1ccccc1`, in [3], the compound was called inactive. `O=C(CCCCCCCCc1cccnc1)N1CCC(C=C(c2ccccc2)c2ccccc2)CC1`: the result in [4] was inactive. Consider `Nc1nc2ncc(CNc3ccc(C(=O)N[C@@H](CCC(=O)O)C(=O)O)cc3)nc2c(=O)[nH]1`, for which the AC50 was 30.2 µM (active) in test [4], 14.9 µM (active) in [5] and 41.9 µM (active) in [6].

On to `CCC(C)(C)C(=O)O[C@H]1C[C@@H](C)C=C2C=C[C@H](C)[C@H](CC[C@@H]3C[C@@H](O)CC(=O)O3)[C@H]21`, for which, in [7], the AC50 was 33.5 µM (active). Turning to `Cc1[nH]cnc1C[C@H]1CCc2c(C)c3ccccc3n2C1=O`, in test [7], the compound was classed as inactive. With `COC(=O)c1c(Cl)c(Cl)c(C(=O)OC)c(Cl)c1Cl`, the result in test [8] was inactive.

Regarding `Nc1ccc(Nc2ccccc2)cc1`, in test [9], the AC50 was 15.8 µM (active). For `O=P(OC(CCl)CCl)(OC(CCl)CCl)OC(CCl)CCl`, the outcome in [9] was inactive.

(Values after PubChem BioAssay (EPA / NIEHS).)
